# Source: the supplement of paper PMC12282887
# ± gives the standard deviation of the averaged measurements.
# Assays:
# Assay in all cases: promoter activity interaction Z-score (Lux/OD deviation from empty-vector control); higher = stronger promoter induction by the compound
# [1] = system: E. coli BW25113 acrABp lux reporter
# In short: (§1)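 In 384-well plates, 40 µl LB Lennox cultures of E. coli BW25113 with low-copy luxCDABE promoter reporters grew at 37°C. Optical density at 600 nm and light output were recorded every 30 min for 12 h, with windows of 0–8 h for wild type and 1–9 h for deletion strains, and wells under 10% of the median growth value were left out. Each value is a Z-transformed residual of growth-normalised luminescence fitted against a control.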
# [2] = system: E. coli BW25113 micFp lux reporter
# In short: as §1
# [3] = system: E. coli BW25113 ompFp lux reporter
# In short: as §1
# [4] = system: E. coli BW25113 robp lux reporter
# In short: as §1
# [5] = system: E. coli BW25113 soxSp lux reporter
# In short: as §1
# [6] = system: E. coli BW25113 tolCp lux reporter
# In short: as §1
# [7] = 2.6 µg/ml, genetic background: wild type
# [8] = 2.6 µg/ml, genetic background: ΔmarA
# [9] = 2.6 µg/ml, genetic background: Δrob
# [10] = 2.6 µg/ml, genetic background: ΔsoxS
# [11] = 5.3 µg/ml, genetic background: wild type
# [12] = 5.3 µg/ml, genetic background: ΔmarA
# [13] = 5.3 µg/ml, genetic background: Δrob
# [14] = 5.3 µg/ml, genetic background: ΔsoxS
# [15] = 10.6 µg/ml, genetic background: wild type
# [16] = 10.6 µg/ml, genetic background: ΔmarA
# [17] = 10.6 µg/ml, genetic background: Δrob
# [18] = 10.6 µg/ml, genetic background: ΔsoxS
# [19] = 21.1 µg/ml, genetic background: wild type
# [20] = 21.1 µg/ml, genetic background: ΔmarA
# [21] = 21.1 µg/ml, genetic background: Δrob
# [22] = 21.1 µg/ml, genetic background: ΔsoxS
structure (smiles),measurement,setting,value
CC(=O)N[C@H]1[C@@H](O[C@@H]2O[C@H](CC(O)[C@H]3O[C@@H](n4ccc(=O)[nH]c4=O)[C@H](O)[C@@H]3O)[C@H](O)[C@H](O)[C@H]2NC(=O)/C=C/CC(C)C)O[C@H](CO)[C@@H](N)[C@@H]1O (stereo partly specified) [Tunicamycin],promoter activity interaction Z-score,[1]; [7],0.13 ± 0.29
same,promoter activity interaction Z-score,[1]; [8],-0.0876 ± 0.12
same,promoter activity interaction Z-score,[1]; [9],-0.143 ± 0.18
same,promoter activity interaction Z-score,[1]; [10],-0.217 ± 0.36
same,promoter activity interaction Z-score,[1]; [11],-0.0561 ± 0.2
same,promoter activity interaction Z-score,[1]; [12],-0.914 ± 0.2
same,promoter activity interaction Z-score,[1]; [13],-0.22 ± 0.25
same,promoter activity interaction Z-score,[1]; [14],-0.179 ± 0.21
same,promoter activity interaction Z-score,[1]; [15],0.0358 ± 0.052
same,promoter activity interaction Z-score,[1]; [16],0.615 ± 0.22
same,promoter activity interaction Z-score,[1]; [17],-0.243 ± 0.0041
same,promoter activity interaction Z-score,[1]; [18],-0.426 ± 0.35
same,promoter activity interaction Z-score,[1]; [19],-0.24 ± 0.063
same,promoter activity interaction Z-score,[1]; [20],-0.0177 ± 0.64
same,promoter activity interaction Z-score,[1]; [21],-0.332 ± 0.11
same,promoter activity interaction Z-score,[1]; [22],-0.769 ± 0.066
same,promoter activity interaction Z-score,[2]; [7],0.395 ± 0.012
same,promoter activity interaction Z-score,[2]; [8],0.0327 ± 0.17
same,promoter activity interaction Z-score,[2]; [9],0.0339 ± 0.11
same,promoter activity interaction Z-score,[2]; [10],0.164 ± 0.031
same,promoter activity interaction Z-score,[2]; [11],0.157 ± 0.33
same,promoter activity interaction Z-score,[2]; [12],-0.0548 ± 0.095
same,promoter activity interaction Z-score,[2]; [13],0.115 ± 0.13
same,promoter activity interaction Z-score,[2]; [14],-0.136 ± 0.086
same,promoter activity interaction Z-score,[2]; [15],-0.104 ± 0.25
same,promoter activity interaction Z-score,[2]; [16],0.0656 ± 0.17
same,promoter activity interaction Z-score,[2]; [17],0.0163 ± 0.13
same,promoter activity interaction Z-score,[2]; [18],-0.276 ± 0.12
same,promoter activity interaction Z-score,[2]; [19],-0.663 ± 0.012
same,promoter activity interaction Z-score,[2]; [20],-0.0908 ± 0.024
same,promoter activity interaction Z-score,[2]; [21],-0.359 ± 0.073
same,promoter activity interaction Z-score,[2]; [22],-0.569 ± 0.028
same,promoter activity interaction Z-score,[3]; [7],-0.448 ± 0.043
same,promoter activity interaction Z-score,[3]; [8],-0.515 ± 0.43
same,promoter activity interaction Z-score,[3]; [9],-0.684 ± 0.075
same,promoter activity interaction Z-score,[3]; [10],-0.00783 ± 0.5
same,promoter activity interaction Z-score,[3]; [11],-0.405 ± 0.21
same,promoter activity interaction Z-score,[3]; [12],-0.484 ± 1.3
same,promoter activity interaction Z-score,[3]; [13],-0.656 ± 0.73
same,promoter activity interaction Z-score,[3]; [14],0.307 ± 0.49
same,promoter activity interaction Z-score,[3]; [15],-0.305 ± 0.016
same,promoter activity interaction Z-score,[3]; [16],-0.602 ± 0.0081
same,promoter activity interaction Z-score,[3]; [17],-0.783 ± 0.28
same,promoter activity interaction Z-score,[3]; [18],-0.819 ± 0.56
same,promoter activity interaction Z-score,[3]; [19],-0.675 ± 0.34
same,promoter activity interaction Z-score,[3]; [20],-0.947 ± 0.57
same,promoter activity interaction Z-score,[3]; [21],-0.245 ± 0.018
same,promoter activity interaction Z-score,[3]; [22],-1.09 ± 0.71
same,promoter activity interaction Z-score,[4]; [7],-0.274 ± 0.39
same,promoter activity interaction Z-score,[4]; [8],-0.38 ± 0.41
same,promoter activity interaction Z-score,[4]; [9],-0.03 ± 0.92
same,promoter activity interaction Z-score,[4]; [10],-0.268 ± 0.31
same,promoter activity interaction Z-score,[4]; [11],0.0974 ± 0.18
same,promoter activity interaction Z-score,[4]; [12],-1.07 ± 0.12
same,promoter activity interaction Z-score,[4]; [13],0.0652 ± 0.47
same,promoter activity interaction Z-score,[4]; [14],0.323 ± 0.16
same,promoter activity interaction Z-score,[4]; [15],-0.167 ± 0.13
same,promoter activity interaction Z-score,[4]; [16],-0.402 ± 0.074
same,promoter activity interaction Z-score,[4]; [17],-0.108 ± 0.64
same,promoter activity interaction Z-score,[4]; [18],-0.846 ± 0.13
same,promoter activity interaction Z-score,[4]; [19],-0.06 ± 0.16
same,promoter activity interaction Z-score,[4]; [20],0.217 ± 0.25
same,promoter activity interaction Z-score,[4]; [21],-0.865 ± 0.29
same,promoter activity interaction Z-score,[4]; [22],-1.32 ± 0.15
same,promoter activity interaction Z-score,[5]; [7],-0.153 ± 0.24
same,promoter activity interaction Z-score,[5]; [8],-0.163 ± 0.076
same,promoter activity interaction Z-score,[5]; [9],-0.181 ± 0.11
same,promoter activity interaction Z-score,[5]; [10],-0.281 ± 0.17
same,promoter activity interaction Z-score,[5]; [11],-0.207 ± 0.12
same,promoter activity interaction Z-score,[5]; [12],-0.432 ± 0.03
same,promoter activity interaction Z-score,[5]; [13],-0.396 ± 0.41
same,promoter activity interaction Z-score,[5]; [14],-0.473 ± 0.0061
same,promoter activity interaction Z-score,[5]; [15],-0.362 ± 0.15
same,promoter activity interaction Z-score,[5]; [16],-0.417 ± 0.065
same,promoter activity interaction Z-score,[5]; [17],-0.286 ± 0.13
same,promoter activity interaction Z-score,[5]; [18],-0.66 ± 0.33
same,promoter activity interaction Z-score,[5]; [19],-0.651 ± 0.052
same,promoter activity interaction Z-score,[5]; [20],-0.805 ± 0.022
same,promoter activity interaction Z-score,[5]; [21],-0.856 ± 0.24
same,promoter activity interaction Z-score,[5]; [22],-1.4 ± 0.29
same,promoter activity interaction Z-score,[6]; [7],0.117 ± 0.23
same,promoter activity interaction Z-score,[6]; [8],0.186 ± 0.86
same,promoter activity interaction Z-score,[6]; [9],0.627 ± 0.57
same,promoter activity interaction Z-score,[6]; [10],-0.42 ± 1.2
same,promoter activity interaction Z-score,[6]; [11],0.292 ± 0.33
same,promoter activity interaction Z-score,[6]; [12],0.228 ± 1.2
same,promoter activity interaction Z-score,[6]; [13],0.351 ± 0.028
same,promoter activity interaction Z-score,[6]; [14],-0.0491 ± 0.37
same,promoter activity interaction Z-score,[6]; [15],0.145 ± 0.28
same,promoter activity interaction Z-score,[6]; [16],-0.36 ± 0.22
same,promoter activity interaction Z-score,[6]; [17],0.607 ± 0.47
same,promoter activity interaction Z-score,[6]; [18],-0.445 ± 0.3
same,promoter activity interaction Z-score,[6]; [19],0.0528 ± 0.23
same,promoter activity interaction Z-score,[6]; [20],-0.275 ± 0.55
same,promoter activity interaction Z-score,[6]; [21],-1.04 ± 0.42
same,promoter activity interaction Z-score,[6]; [22],-0.899 ± 0.71
